Active and inactive are the calls of the source. Rule for the calls: active = hit-call score of the fitted dose curve at least 0.9, where 1 is the maximum; inactive = score below 0.9.
How the values were obtained:
[1] = APR_HepG2_P-H2AX_72hr: Apredica 72-hour HepG2 Assay for H2AX Phosphorylation (AID 2282916); settings: imaging, actives raise or lower the signal;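 note: phospho-histone H2A.x immunostain intensity per cell marking DNA damage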
Method in brief: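 Readout: phospho-H2A.x immunofluorescence (FITC secondary) plus Hoechst nuclear stain, high-content imaging at 20x, six fields/well. HepG2, 72 hr compound exposure, 0.39–200 uM, final DMSO 0.5% v/v. Gain or loss fitted relative to DMSO baseline.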

[2] = APR_HepG2_MitoMembPot_72hr: Apredica 72-hour HepG2 Assay for Mitochondrial Membrane Potential (AID 2282917); settings: imaging, actives raise or lower the signal
Method in brief: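 HepG2 cells exposed 72 h to compounds at 0.39–200 uM (0.5% v/v DMSO, duplicates); MitoTracker Red CMXRos 250 nM loaded 30 min before 3.7% formaldehyde fixation, imaged by HCS fluorescence. Bidirectional fit versus DMSO.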

[3] = APR_HepG2_MitoticArrest_72hr: Apredica 72-hour HepG2 Assay for Mitotic Arrest (AID 2282918); settings: high-content imaging, actives raise or lower the signal
Method in brief: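 Using high-content imaging of fixed HepG2 cells, phospho-histone H3 signal was measured following a 72 hr incubation with ten-point compound dilutions up to 200 uM. DMSO served as the negative control and baseline for bidirectional curve fitting.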

[4] = APR_HepG2_MicrotubuleCSK_72hr: Apredica 72-hour HepG2 Assay for Microtubule CSK Stabilty (AID 2282919); settings: HepG2 microtubule cytoskeleton, high-content imaging, actives raise or lower the signal
Method in brief: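 Ten-point dosing (0.39–200 uM, 0.5% DMSO) of HepG2 for 72 hr, with taxol as the cytoskeletal positive control. The cells were formaldehyde-fixed and then stained with alpha-tubulin/Cy5 and Hoechst. Imaging at 20x used a −2 um Z offset for tubulin.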

[5] = APR_HepG2_P-H2AX_24hr: Apredica 24-hour HepG2 Assay for H2AX Phosphorylation (AID 2282920); settings: high-content imaging, actives raise or lower the signal
Method in brief: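 Human HepG2 liver cells, treated 24 hr with test chemicals (0.39–200 uM, final DMSO 0.5% v/v), are fixed and co-stained for phospho-H2A.x and c-Jun with Hoechst. Imaged intensity is fitted in both directions against DMSO controls.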

[6] = APR_HepG2_StressKinase_72hr: Apredica 72-hour HepG2 Assay for Stress Kinase (AID 2282921); settings: HepG2 stress kinase (phospho-c-Jun) imaging, actives raise or lower the signal
Method in brief: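 Phospho-c-Jun immunofluorescence measured by high-content imaging at 20x, six fields per well; bidirectional curve fitting against DMSO as baseline. Dosing: 0.39–200 uM, 72 h, 0.5% DMSO final.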

[7] = APR_HepG2_StressKinase_24hr: Apredica 24-hour HepG2 Assay for Stress Kinase (AID 2282922); settings: HepG2 stress kinase (phospho-c-Jun) imaging, actives raise or lower the signal
Method in brief: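 After 24 hr compound treatment (up to 200 uM, final DMSO 0.5% v/v), HepG2 cells are fixed and multiplex-labeled; phospho-c-Jun intensity is captured by high-content fluorescence imaging and analyzed relative to DMSO.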

[8] = APR_HepG2_p53Act_72hr: Apredica 72-hour HepG2 Assay for p53 Activation (AID 2282923); settings: high-content imaging, actives raise or lower the signal;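 note: average cellular p53 protein immunofluorescence intensity in HepG2 cells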
Method in brief: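 Readout: p53 immunofluorescence quantified by automated high-content imaging at 20x, six fields per well, nuclei located via Hoechst. Dosing ran 72 hr over ten concentrations from 0.39 to 200 uM; bidirectional curve fitting against DMSO baseline.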

[9] = APR_HepG2_MitoMass_72hr: Apredica 72-hour HepG2 Assay for Mitochondrial Mass (AID 2282924); settings: high-content imaging, actives raise or lower the signal;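 note: MitoTracker Red CMXRos stain intensity per cell imaged as mitochondrial mass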
Method in brief: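 Steps: treat HepG2 72 hr (0.39–200 uM, duplicate wells); load MitoTracker Red CMXRos, 250 nM, 30 min; fix with 3.7% formaldehyde, permeabilise with 0.5% Triton X-100; capture images, nuclei via Hoechst 33342; fit bidirectionally against DMSO.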

[10] = APR_HepG2_NuclearSize_72hr: Apredica 72-hour HepG2 Assay for Nuclear Size (AID 2282925); settings: high-content imaging, actives raise or lower the signal
Method in brief: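 Compounds (0.39–200 uM, final DMSO 0.5%) were applied to HepG2 for 72 hr. Cells were then formaldehyde-fixed, permeabilized and labelled with Hoechst 33342. Nuclear diameter was quantified from six images per well.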

Compound | AC50 [1] | AC50 [2] | AC50 [3] | AC50 [4] | AC50 [5] | AC50 [6] | outcome [7] | AC50 [8] | outcome [9] | outcome [10] | outcome [1] | outcome [2] | outcome [3] | outcome [4] | outcome [5] | outcome [6] | outcome [8] | AC50 [10] | AC50 [7] | AC50 [9]
O=C(Nc1ccc(Cl)cc1)Nc1ccc(Cl)c(Cl)c1 | 6.38 µM (active) | 56.3 µM (active) | 5.5 µM (active) | 6.77 µM (active) | 4.63 µM (active) | 7.87 µM (active) | inactive | 5.61 µM (active) | inactive | inactive | – | – | – | – | – | – | – | – | – | –
Cc1oc2c(NC(=O)c3c(Cl)cccc3Cl)cccc2c1C(C)(C)O | – | – | – | – | – | – | inactive | – | inactive | inactive | inactive | inactive | inactive | inactive | inactive | inactive | inactive | – | – | –
Clc1cc(Cl)c2c(c1)N=C1CCCCCN1C2 | – | – | – | – | – | – | inactive | – | inactive | inactive | inactive | inactive | inactive | inactive | inactive | inactive | inactive | – | – | –
Cc1c2ccccc2c(C)c2c1ccc1ccccc12 | 21.5 µM (active) | – | 35.8 µM (active) | 74 µM (active) | 19.8 µM (active) | 6.17 µM (active) | inactive | 0.355 µM (active) | inactive | – | – | inactive | – | – | – | – | – | 54.7 µM (active) | – | –
CC1(C)NC(=O)N(c2ccc([N+](=O)[O-])c(C(F)(F)F)c2)C1=O | – | – | – | – | – | – | inactive | – | inactive | inactive | inactive | inactive | inactive | inactive | inactive | inactive | inactive | – | – | –
Cc1cc2c(cc1C(F)(F)F)N(C(=O)Nc1ccc(Oc3cccnc3C)nc1)CC2 | 22.2 µM (active) | – | 46.3 µM (active) | 38.4 µM (active) | 43 µM (active) | 20.1 µM (active) | – | 27.8 µM (active) | inactive | inactive | – | inactive | – | – | – | – | – | – | 26.2 µM (active) | –
Oc1ccc2ccccc2c1 | – | – | – | – | – | – | inactive | – | inactive | inactive | inactive | inactive | inactive | inactive | inactive | inactive | inactive | – | – | –
c1ccc2n[nH]nc2c1 | – | – | – | – | – | – | inactive | – | inactive | inactive | inactive | inactive | inactive | inactive | inactive | inactive | inactive | – | – | –
O=C(O)Cn1c(=O)n(Cc2ccc(Br)cc2F)c(=O)c2ccc(Cl)cc21 | – | – | – | – | – | – | inactive | – | inactive | inactive | inactive | inactive | inactive | inactive | inactive | inactive | inactive | – | – | –
COCC(C)OCC(C)OCC(C)O (stereo not given) | – | – | – | – | – | – | inactive | – | inactive | inactive | inactive | inactive | inactive | inactive | inactive | inactive | inactive | – | – | –
CC(C)(c1cc(Br)c(O)c(Br)c1)c1cc(Br)c(O)c(Br)c1 | 63.3 µM (active) | – | 69 µM (active) | – | 70.7 µM (active) | – | inactive | 47.8 µM (active) | – | – | – | inactive | – | inactive | – | inactive | – | 77.7 µM (active) | – | 51.4 µM (active)
COc1cc(C(=O)NC2CCN(C)CC2)ccc1Nc1ncc2c(n1)N(C1CCCC1)CC(F)(F)C(=O)N2C | – | – | – | – | – | – | inactive | – | inactive | inactive | inactive | inactive | inactive | inactive | inactive | inactive | inactive | – | – | –
CCN(Cc1cccnc1)C(=O)c1cccc(Cl)c1[C@]1(C)C(=O)N(Cc2ccc(OC)cc2OC)c2ccc(Cl)cc21 | 20.3 µM (active) | – | 21.8 µM (active) | – | – | – | inactive | 29.4 µM (active) | inactive | inactive | – | inactive | – | inactive | inactive | inactive | – | – | – | –
Oc1ccccc1 | – | – | – | – | – | – | inactive | – | inactive | inactive | inactive | inactive | inactive | inactive | inactive | inactive | inactive | – | – | –
CCCC(=O)OCCC(C)C | – | – | – | – | – | – | inactive | – | inactive | inactive | inactive | inactive | inactive | inactive | inactive | inactive | inactive | – | – | –
Cc1ccc2oc(CN(Cc3ccccc3)C(=O)Nc3c(F)cc(F)cc3F)c(-c3ccc(Cl)cc3)c2c1 | – | – | – | – | – | – | inactive | – | inactive | inactive | inactive | inactive | inactive | inactive | inactive | inactive | inactive | – | – | –
c1ccc(C[n+]2cccc3ccccc32)cc1 | 20.6 µM (active) | – | 109 µM (active) | 87 µM (active) | 106 µM (active) | 25.6 µM (active) | inactive | – | inactive | – | – | inactive | – | – | – | – | inactive | 68.9 µM (active) | – | –
CC(C)(O)c1ccc(CNC(=O)c2cccnc2Oc2ccc3nonc3c2)cc1 | – | – | – | – | – | – | inactive | – | inactive | inactive | inactive | inactive | inactive | inactive | inactive | inactive | inactive | – | – | –
CCCCCCCC[Si](OCC)(OCC)OCC | 19.8 µM (active) | – | 115 µM (active) | – | – | 100 µM (active) | inactive | 19.8 µM (active) | – | inactive | – | inactive | – | inactive | inactive | – | – | – | – | 41.2 µM (active)

— PubChem BioAssay (EPA / NIEHS)
